Values joined by “and” are separate entries in the source; they are usually repeats but may differ in a detail not shown here. Equal entries are not always repeated. About 2,000 (36%) of roughly 5,500 compounds were called active. Inconclusive results (about 18%) are left out. Rule as the data show it: active = normalized growth mostly below about 0.91 (no sharp cut-off); inconclusive = no clear call, values can overlap the other calls; inactive = mostly above about 0.92. Some of the results follow.
Experiment: chemical genetic growth profiling, strain panel (AID 1159580);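 also: tested at 20 µM; growth read once vehicle control cultures reached saturation at 30 °C; 1 = growth at the plate median or of vehicle wells; lower values mean less growth of the strain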
Settings: S. cerevisiae deletion strains, growth OD

Measured: normalized growth

CC(=O)Oc1ccccc1C(=O)Oc1ccccc1C(=O)O
inactive: locus YAL013W, strain DEP1, active compounds read low 0.989 | locus YAL021C, strain ccr4, active compounds read low 1.01 | locus YAL026C, strain drs2, active compounds read low 1.01 | locus YAL030W, strain snc1, active compounds read low 1 | locus YBL061C, strain skt5, active compounds read low 1 | locus YBR009C, strain hhf1, active compounds read low 1.01 | locus YBR021W, strain FUR4, active compounds read low 0.981 | locus YBR023C, strain chs3, active compounds read low 0.998 | locus YBR171W, strain sec66, active compounds read low 1 | locus YBR229C, strain ROT2, active compounds read low 0.992 | locus YBR231C, strain swc5, active compounds read low 0.995 | locus YBR279W, strain paf1, active compounds read low 1 | locus YCL011C, strain gbp2, active compounds read low 1.02 | locus YCL016C, strain dcc1, active compounds read low 1 | locus YCL029C, strain bik1, active compounds read low 0.98 | locus YCL069W, strain vba3, active compounds read low 1 | locus YCR088W, strain abp1, active compounds read low 1 | locus YDL005C, strain med2, active compounds read low 0.995 | locus YDL035C, strain GPR1, active compounds read low 1 | locus YDL040C, strain nat1, active compounds read low 1 | locus YDL074C, strain BRE1, active compounds read low 1.01 | locus YDL101C, strain DUN1, active compounds read low 0.997 | locus YDL134C, strain PPH21, active compounds read low 1.02 | locus YDL185W, strain tfp1, active compounds read low 0.987 | locus YDL192W, strain arf1, active compounds read low 0.993 | locus YDR001C, strain nth1, active compounds read low 1.01 | locus YDR069C, strain doa4, active compounds read low 0.996 | locus YDR101C, strain arx1, active compounds read low 0.994 | locus YDR137W, strain rgp1, active compounds read low 1 | locus YDR150W, strain NUM1, active compounds read low 0.996 | locus YDR159W, strain sac3, active compounds read low 0.962 | locus YDR162C, strain NBP2, active compounds read low 1.02 | locus YDR195W, strain ref2 0.962 | locus YDR297W, strain sur2, active compounds read low 1.01 | locus YDR318W, strain mcm21, active compounds read low 0.986 | locus YDR334W, strain swr1, active compounds read low 1 | locus YDR335W, strain msn5, active compounds read low 1 | locus YDR388W, active compounds read low 0.986 | locus YDR392W, strain spt3, active compounds read low 0.954 | locus YDR502C, strain sam2, active compounds read low 0.985 | locus YEL003W, strain gim4, active compounds read low 1.01 | locus YEL037C, strain rad23, active compounds read low 1 | locus YEL061C, strain CIN8 (second series), active compounds read low 1.01 | locus YEL061C, strain CIN8, active compounds read low 0.999 | locus YER015W, strain faa2, active compounds read low 0.997 | locus YER016W, strain bim1, active compounds read low 1 | locus YER110C, active compounds read low 0.98 | locus YER111C, strain swi4, active compounds read low 0.994 | locus YER155C, strain BEM2 (second series), active compounds read low 1.02 | locus YER155C, strain BEM2, active compounds read low 0.986 | locus YER167W, strain BCK2, active compounds read low 0.991 | locus YFR010W, strain ubp6, active compounds read low 1.02 | locus YGL078C, strain dbp3, active compounds read low 0.977 | locus YGL086W, strain mad1, active compounds read low 0.984 | locus YGL167C, strain pmr1, active compounds read low 0.996 | locus YGL173C, strain kem1, active compounds read low 1.02 | locus YGL227W, strain vid30, active compounds read low 0.998 | locus YGL240W, strain doc1, active compounds read low 0.978 | locus YGL248W, strain PDE1, active compounds read low 0.992 | locus YGL253W, strain hxk2, active compounds read low 0.996 | locus YGR078C, strain PAC10, active compounds read low 1.01 | locus YGR135W, strain pre9, active compounds read low 0.999 | locus YGR229C, strain SMI1, active compounds read low 1.01 | locus YGR252W, strain gcn5, active compounds read low 0.966 | locus YHR013C, strain ard1, active compounds read low 1.01 | locus YHR027C, strain rpn1, active compounds read low 0.985 | locus YHR030C, strain SLT2, active compounds read low 0.991 and 0.986 | locus YHR079C, strain IRE1 (second series), active compounds read low 0.983 | locus YHR079C, strain IRE1, active compounds read low 0.995 | locus YHR094C, strain hxt1, active compounds read low 0.98 | locus YHR129C, strain ARP1, active compounds read low 1 | locus YHR142W, strain chs7, active compounds read low 1.01 | locus YHR200W, strain rpn10, active compounds read low 0.97 | locus YIL066C, strain RNR3, active compounds read low 0.982 | locus YIL073C, strain SPO22, active compounds read low 0.975 | locus YIL125W, strain kgd1, active compounds read low 0.977 | locus YIR030C, strain dcg1, active compounds read low 0.983 | locus YJL092W, strain hpr5, active compounds read low 1.01 | locus YJL095W, strain BCK1 (second series), active compounds read low 0.997 | locus YJL095W, strain BCK1, active compounds read low 1.01 and 1 | locus YJL115W, strain asf1, active compounds read low 1.01 | locus YJL129C, strain trk1, active compounds read low 1.01 | locus YJL134W, strain LCB3, active compounds read low 0.992 | locus YJL154C, strain vps35, active compounds read low 1 | locus YJL164C, strain tpk1, active compounds read low 0.996 | locus YJL166W, strain qcr8, active compounds read low 1.01 | locus YJL168C, strain set2, active compounds read low 0.981 | locus YJL187C, strain SWE1 (second series), active compounds read low 0.993 | locus YJL187C, strain SWE1, active compounds read low 1.01 | locus YJR043C, strain POL32, active compounds read low 0.995 | locus YJR066W, strain TOR1, active compounds read low 0.905
